Data reported in PubChem BioAssay (NCI).
The panel holds about 83,000 compounds, 20% with a hit somewhere; the sample as a whole holds those more often.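 Treatment: one concentration, 48 hours, 96-well format. Scoring: percent growth, with anything below 10 considered active.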 A number with no mark means an inactive call. Activity calls are given as the source filed them.

Columns and labels:
Assay in all cases: NCI-60 one-dose screen, 48 h (100 = growth as untreated, 0 = no growth, -100 = all killed)
Settings in all cases: 10 µM unless noted
[1] = tested on: NCI-H23 lung
[2] = tested on: NCI-H322M lung
[3] = tested on: HOP-62 NSCLC
[4] = tested on: NCI-H460 lung
[5] = tested on: HOP-92 NSCLC
[6] = tested on: NCI-H522 lung
[7] = tested on: A549/ATCC NSCLC
[8] = tested on: 786-0 renal
[9] = tested on: DU-145 prostate
[10] = tested on: K-562 leukemia
[11] = tested on: MALME-3M melanoma
[12] = tested on: MDA-MB-231 breast
[13] = tested on: RXF 393 renal
[14] = tested on: SF-268 CNS
[15] = tested on: SF-295 CNS
[16] = tested on: SF-539 CNS
[17] = tested on: UACC-257 melanoma
[18] = tested on: M14 melanoma
[19] = tested on: HCT-15 colon
[20] = tested on: COLO 205 colon

CCCCCCCCCCCCCCn1cc(C2=C(c3coc4ccc(OC)cc34)C(=O)NC2=O)c2ccccc21
growth [1]: 96%
growth [2]: 99.7%
growth [3]: 103%
growth [4]: 98.5%
growth [5]: 107%
growth [6]: 90.3%
growth [7]: 96.6%
growth [8]: 97.6%
growth [9]: 102%
growth [10]: 121%
growth [11]: 107%
growth [12]: 111%
growth [13]: 108%
growth [14]: 98.8%
growth [15]: 97.2%
growth [16]: 103%
growth [17]: 96.8%
growth [18]: 98.7%
growth [19]: 88.1%

COc1cc(/C(C#N)=C/c2nc3c(N4CCOCC4)nc(Cl)nc3n2C)cc(OC)c1OC
growth [1]: 18.2%
growth [2]: 28.8%
growth [3]: 25.1%
growth [4]: -3.75% (active)
growth [5]: -4.18% (active)
growth [6]: 15.7%
growth [7]: 19.5%
growth [8]: 6.45% (active)
growth [9]: 4.54% (active)
growth [10]: 4.64% (active)
growth [11]: 34.8%
growth [12]: 9.11% (active)
growth [13]: 25.7%
growth [14]: 17.2%
growth [15]: -15% (active)
growth [16]: -23.7% (active)
growth [17]: 66.2%
growth [18]: 10.8%
growth [19]: 8.94% (active)

O=c1oc2ccc(I)cc2c(=O)n1-c1ccc(Br)cc1F
growth [1]: 5.56% (active)
growth [2]: 5.24% (active)
growth [3]: -11.7% (active)
growth [4]: 2.84% (active)
growth [5]: -11.7% (active)
growth [6]: -10% (active)
growth [8]: 4.56% (active)
growth [20]: 50.3%
growth [9]: 16.6%
growth [10]: 7.02% (active)
growth [11]: -26.7% (active)
growth [12]: -21.2% (active)
growth [13]: 3.07% (active)
growth [14]: 9.55% (active)
growth [15]: -58.1% (active)
growth [16]: 4.36% (active)
growth [17]: -13.6% (active)
growth [18]: -0.737% (active)
growth [19]: -7.61% (active)

CC(C)(C)c1ccc(C2CC(=O)C3=C(C2)Nc2ccccc2N(C(=O)c2ccccc2Cl)C3c2ccc(F)cc2)cc1 (stereo unspecified)
growth [1]: 3.17% (active)
growth [2]: -9.78% (active)
growth [3]: 25.3%
growth [4]: -0.748% (active)
growth [5]: 58.5%
growth [6]: 14.7%
growth [8]: 51.8%
growth [20]: -63.5% (active)
growth [9]: 37%
growth [10]: 10.1%
growth [11]: -85% (active)
growth [12]: 15.7%
growth [13]: -3.26% (active)
growth [14]: 10.3%
growth [16]: 8.74% (active)
growth [17]: -34.1% (active)
growth [18]: 5.11% (active)
growth [19]: 19.3%

O=C(COc1cc(O)c2c(=O)cc(-c3ccccc3)oc2c1)Nc1ccccc1C(F)(F)F
growth [1]: 46.1%
growth [2]: 62.2%
growth [3]: 16.2%
growth [4]: -42.5% (active)
growth [5]: 51.6%
growth [6]: 46.6%
growth [8]: 7.11% (active)
growth [20]: 60.1%
growth [9]: 52.7%
growth [10]: 49.2%
growth [11]: 54.3%
growth [12]: 9.62% (active)
growth [13]: 63.4%
growth [14]: 63.5%
growth [15]: 34.6%
growth [16]: 35.2%
growth [17]: 73.4%
growth [18]: 70.6%
growth [19]: 53.4%

COc1cc([C@@H]2NC(=O)NC(C)=C2C(=O)Nc2nc(-c3ccc(Cl)cc3)cs2)ccc1O
growth [1]: 96.3%
growth [2]: 95.4%
growth [3]: 86.1%
growth [4]: 102%
growth [5]: 103%
growth [6]: 84%
growth [8]: 98.4%
growth [20]: 116%
growth [9]: 102%
growth [10]: 99.9%
growth [11]: 95.4%
growth [12]: 92.6%
growth [14]: 94%
growth [15]: 98.2%
growth [16]: 95.7%
growth [17]: 104%
growth [18]: 94.2%
growth [19]: 100%

COc1cc(/C=C/C(=O)c2ccc(Nc3nc(NCCO)nc(N4CCOCC4)n3)cc2)cc(OC)c1OC
growth [1]: 15.7%
growth [2]: 30.9%
growth [3]: 34.3%
growth [4]: -20.8% (active)
growth [5]: 39.7%
growth [6]: 24.1%
growth [7]: 14.4%
growth [8]: 16.9%
growth [9]: 17.9%
growth [10]: 10.7%
growth [11]: 40%
growth [12]: 32.9%
growth [13]: 6.75% (active)
growth [14]: 17.5%
growth [15]: 66.6%
growth [16]: -5.44% (active)
growth [17]: 48.8%
growth [18]: 26.8%
growth [19]: 2.16% (active)

COc1ccc2sc3c(NCCCN)nc4ccccc4c3c(=O)c2c1
growth [1]: 80.7%
growth [2]: 68.9%
growth [3]: 57.2%
growth [4]: -73.3% (active)
growth [5]: 33.9%
growth [6]: 18.7%
growth [7]: -44.8% (active)
growth [8]: 42.3%
growth [9]: -6.46% (active)
growth [10]: -56.9% (active)
growth [11]: 94.2%
growth [12]: 25.3%
growth [13]: 49.5%
growth [14]: 57.6%
growth [15]: 94.5%
growth [16]: 74.1%
growth [17]: 95.7%
growth [18]: 18.9%
growth [19]: -49% (active)

C[C@@H](C(=O)NCCCC#Cc1cnc(Nc2ccc(C#N)cc2)nc1NC1CC1)N(C)C(=O)/C=C/CN(C)C
growth [1]: 22.8%
growth [2]: 63%
growth [3]: 44.2%
growth [4]: 15.3%
growth [5]: 107%
growth [6]: 59.1%
growth [7]: 32.8%
growth [8]: 39.8%
growth [9]: 38.4%
growth [10]: 14.1%
growth [11]: 22.5%
growth [12]: 77.8%
growth [13]: -1.36% (active)
growth [14]: 48.4%
growth [15]: 25.9%
growth [16]: 9.99% (active)
growth [17]: 40.2%
growth [18]: 26.7%
growth [19]: 29.9%

COc1cc2nc(NC3CCC3)nc(NC3CCN(C(C)C)CC3)c2cc1OC
growth [1]: 92.2%
growth [2]: 89.2%
growth [3]: 81.5%
growth [4]: 58.3%
growth [5]: 26%
growth [6]: 30.7%
growth [7]: 4.73% (active)
growth [8]: 68%
growth [9]: 57.1%
growth [10]: 0.162% (active)
growth [11]: -4.44% (active)
growth [12]: -2.38% (active)
growth [13]: -16.9% (active)
growth [14]: 77.9%
growth [15]: 96.6%
growth [16]: 5.1% (active)
growth [17]: -59.9% (active)
growth [18]: -65.8% (active)
growth [19]: 67.7%

O=C1Nc2ccccc2/C1=C/c1cccs1
growth [1]: 92.5%
growth [2]: 84.6%
growth [3]: 83.5%
growth [4]: 92.5%
growth [5]: 75.3%
growth [6]: 95.2%
growth [8]: 94.1%
growth [20]: 107%
growth [9]: 103%
growth [10]: 114%
growth [11]: 93.6%
growth [12]: 94.5%
growth [13]: 97.9%
growth [14]: 94.1%
growth [15]: 101%
growth [16]: 86.7%
growth [17]: 100%
growth [18]: 97.3%
growth [19]: 78.8%

FC(F)(F)c1cccc(CNC2CCN(CCc3ccccc3)CC2)c1
growth [1]: 71.6%
growth [2]: 84%
growth [3]: 91.1%
growth [4]: 59.8%
growth [5]: 15.7%
growth [6]: 86.7%
growth [8]: 78.6%
growth [20]: 76.2%
growth [9]: 59.1%
growth [10]: 30.1%
growth [11]: 74.8%
growth [12]: 66.5%
growth [13]: 84.1%
growth [14]: 74.7%
growth [15]: 81.7%
growth [16]: 93.5%
growth [17]: 87%
growth [18]: 49.2%
growth [19]: 86.8%

CCN1CCN(C(=S)SCC(=O)Nc2nc3ccc(C)cc3s2)CC1
growth [1]: 99.2%
growth [2]: 103%
growth [3]: 99.7%
growth [4]: 113%
growth [5]: 92.5%
growth [6]: 29.1%
growth [8]: 118%
growth [20]: 103%
growth [9]: 113%
growth [10]: 104%
growth [11]: 105%
growth [12]: 104%
growth [13]: 108%
growth [14]: 107%
growth [15]: 106%
growth [16]: 117%
growth [17]: 116%
growth [18]: 124%
growth [19]: 103%

O=C(Nc1ccc(F)cc1F)c1cc(Cl)ccc1O
growth [1]: 5.18% (active)
growth [2]: 5.61% (active)
growth [3]: 3.07% (active)
growth [4]: 7.22% (active)
growth [5]: -20.5% (active)
growth [6]: -28.2% (active)
growth [8]: 2.83% (active)
growth [20]: 9.45% (active)
growth [9]: 18%
growth [10]: 11%
growth [11]: -21.9% (active)
growth [12]: 10.3%
growth [13]: 4.05% (active)
growth [14]: 15%
growth [15]: -8.97% (active)
growth [16]: 12.3%
growth [17]: -11% (active)
growth [18]: 18.8%
growth [19]: 13.9%

CC(=O)c1ccc(Nc2nc(NCCO)nc(Nc3ccc(Cl)cc3)n2)cc1
growth [1]: 99.1%
growth [2]: 97.1%
growth [3]: 100%
growth [4]: 93.6%
growth [5]: 86.4%
growth [6]: 81.2%
growth [7]: 85.6%
growth [8]: 104%
growth [9]: 94.8%
growth [10]: 78%
growth [11]: 93.5%
growth [12]: 82.5%
growth [13]: 67.2%
growth [14]: 91.9%
growth [15]: 97.8%
growth [16]: 87.2%
growth [17]: 88.4%
growth [18]: 114%
growth [19]: 73.9%

COc1cc(NC(=O)CCSc2nc3ccccc3c(=O)n2CCc2ccccn2)cc(OC)c1OC
growth [1]: 88.3%
growth [2]: 88.8%
growth [3]: 85.7%
growth [4]: 83.5%
growth [5]: 89.1%
growth [6]: 25%
growth [8]: 84.3%
growth [20]: 115%
growth [9]: 103%
growth [10]: 94.8%
growth [11]: 59%
growth [12]: 80.2%
growth [13]: 75.2%
growth [14]: 80.8%
growth [15]: 88.4%
growth [16]: 73.7%
growth [17]: 93.2%
growth [18]: 103%
growth [19]: 96.4%

Oc1[nH]c2ccccc2c1N=Nc1nnc2n1N=C(c1ccccc1)CS2
growth [1]: 70%
growth [2]: 104%
growth [3]: 46.1%
growth [4]: 83.3%
growth [5]: 64.7%
growth [6]: 43.6%
growth [8]: 82%
growth [20]: 105%
growth [9]: 84.1%
growth [10]: 77.7%
growth [11]: 103%
growth [12]: 88.6%
growth [13]: 82.4%
growth [14]: 69.1%
growth [15]: 99.9%
growth [16]: 82.6%
growth [17]: 79.6%
growth [18]: 99.1%
growth [19]: 105%
